Our source for the max response, outcome and Potency values is PubChem BioAssay (NCATS).

“And” between values parts separate entries of the source, which are not always exact repeats. Identical values can stand only once. Records with an inconclusive call do not appear. The source holds several records for some structures; these can differ, active in one and inactive in another. A number with no mark means an inactive call. The source made the active and inactive calls. Calls come from the whole dose curve; as a rule, active = well fitted inhibition curve with a large enough effect; inconclusive = small, poorly fitted or top-dose-only effect; inactive = flat fitted curve, though single readings scatter.
% is set by controls: 0 for no effect and ±100 for the full control effect; potency is the fitted concentration of half-maximal effect.

In this assay the test system is KB-3-1. Description: Cytotoxic Profiling of Annotated Libraries Using Quantitative High-Throughput Screening (AID 1296008). Note: nearly all actives have a fitted effect of over 60% in size. The conditions noted are these: Five cell lines viability, CellTiter-Glo ATP luminescence, 48-72 h; max response: active compounds read low. The source says:
Cell-based phenotypic screening is a commonly used approach to discover biological pathways, novel drug targets, chemical probes and high-quality hit-to-lead molecules. Many hits identified from high-throughput screening campaign are ruled out through a series of follow-up potency, selectivity/specificity, and cytotoxicity assays. Prioritization of molecules with little or no cytotoxicity for a more in-depth downstream evaluation influence the future direction of projects, so cytotoxicity profiling of the screening libraries at early stage is essential for increasing the likelihood of candidate success. […] For the annotated library, we also examined the primary targets and mechanistic pathways regularly associated with cell death. To our knowledge, this is the first study to use high-throughput screening to profile large libraries for cytotoxicity assessment in both normal and cancer cell lines. In summary, the results generated here constitutes a valuable resource for the scientific community and provides insight on identifying cytotoxic compounds with particular mechanisms of action, and prioritizing compounds with suitable cytotoxicity profile for further evaluation.
A pintool (Kalypsys) was used to transfer 23 nL of compound solution to the 1536-well assay plates. After 48 or 72 hr incubation at 37 degree Celsius, 5% CO2 and 95% humidity, 2.5 uL of CellTiter-Glo (Promega) was dispensed into each well using a dispenser (Aspect Automation, St. Paul, MN) with solenoid valves (Lee Valves, Westbrook CT). Plates were left at room temperature for 10 min before imaging the ATP-coupled luminescence using a ViewLux microplate imager (PerkinElmer, Waltham, MA).
Background: Cellular ATP, detected with luciferase, serves as a proxy for viable cell number.
For `CC(COc1ccccc1)NC(C)C(O)c1ccc(O)cc1` (stereo not given), the max response is 15.9%.

Turning to `O=c1[nH]c(=O)c2[nH]c(=O)[nH]c2[nH]1`, the max response was 23.1% and -16.9%.

In the case of `Cn1cc[nH]c1=S`, the max response is 10.2%.

Consider `CCN(CC)CCNC(=O)c1cc(Cl)c(N)cc1OC`, for which the max response is 7.45% and the compound was classed as inactive.

In the case of `CN(C)CC[C@@H](c1ccc(Cl)cc1)c1ccccn1`, the max response is -22.8%.

Turning to `CC12CCC(CC1)C(C)(C)O2`, the max response is -7.48%.

Regarding `COc1ccc2c(c1)C(=O)N(CCc1ccc(S(=O)(=O)NC(=O)NC3CCCCC3)cc1)C(=O)C2(C)C`, the max response was 7.8% and -5.8%.

As for `OC[C@H]1O[C@@H](O[C@@H]2[C@@H](CO)O[C@](O)(CO)[C@H]2O)[C@H](O)[C@@H](O)[C@H]1O`, the max response is -20%.

Take `CN1CCC[C@@H]1Cc1c[nH]c2ccc(CCS(=O)(=O)c3ccccc3)cc12`: the outcome was inactive and the max response was -5.28%.

Take `CCOC(=O)c1ccc(O)cc1`: the max response was -4.79%.

Take `OCC(O)CN1CCN(c2ccccc2)CC1` (stereo not given): the max response is -6.94% and 8%.

In the case of `Cc1ncc(COP(=O)(O)O)c(C=O)c1O`, the max response was -1.97%.

Take `Cc1cc(C(C#N)c2ccc(Cl)cc2)c(Cl)cc1NC(=O)c1cc(I)cc(I)c1O` (stereo not given): the outcome was inactive.

As to `Nc1ccc(S(=O)(=O)Nc2ccccc2)cc1`, the max response is 8.52%.

In the case of `CCCCOc1cc(C(=O)OCCN(CC)CC)ccc1N`, the Potency was 4.95 µM (active) and the max response is 6.85%.

For `O=c1cc[nH]c(=S)[nH]1`, the max response is -6.83%.

`C[C@@H]1CN(c2c(F)c(F)c3c(=O)c(C(=O)O)cn(C4CC4)c3c2F)C[C@H](C)N1`: the call was inactive and the max response was -12.7%.

For `Oc1cn2c(n1)Nc1ccc(Cl)c(Cl)c1C2`, the max response is -2.96% and -14.6%.

In the case of `O=C(O)CC(O)C(=O)O` (stereo not given), the max response was 15.7%.

For the compound `CC1(C)[C@@H]2CC[C@@]1(C)C(=O)C2`, the max response was -13.1%.

As to `CCCCN(CCCC)CC(O)c1cc(Cl)cc2c1-c1ccc(Cl)cc1/C2=C/c1ccc(Cl)cc1` (stereo not given), the max response was -7.25%.

As to `CN(N=O)C(=O)N[C@@H]1[C@@H](O)[C@H](O)[C@@H](CO)O[C@@H]1O`, the max response was 28.6%.

Consider `CCC(=O)c1ccc(O)cc1`, for which the max response was 5.91%.

Turning to `COc1cc2[nH]c(=O)[nH]c(=O)c2cc1OC`, the max response was 35.7%.

With `C[C@@H]1CC[C@@]2(OC1)O[C@H]1C[C@H]3[C@@H]4CC[C@H]5C[C@@H](O)CC[C@]5(C)[C@H]4CC(=O)[C@]3(C)[C@H]1[C@@H]2C`, the max response is 1.37%.

On to `O=C(O)Cc1sc(-c2ccccc2)nc1-c1ccc(Cl)cc1`, for which the max response was -1.67% and -19.6% and -27.8%.

With `O=C1c2c(O)cccc2Cc2cccc(O)c21`, the max response was -0.793%.

In the case of `CC(C)(C)NCC(O)COc1ccc(NC(=O)NC2CCCCC2)cc1` (stereo not given), the max response is 0.958%.

Regarding `Cc1ccc(C(C)C)cc2c(C)ccc1-2`, the max response was -19.4%.

Consider `N[C@H]1C(O)O[C@H](CO)[C@@H](O)[C@@H]1O` (stereo not given in full), for which the max response is 2.62%.

Take `O=Cc1ccccc1C=O`: the max response was -3.37%.

On to `CCCc1c(OCCCCc2nn[nH]n2)ccc(C(C)=O)c1O`, for which the max response was -12.2%.

As for `CCCCN1CCCC[C@H]1C(=O)Nc1c(C)cccc1C`, the result was inactive and the max response was 2.43%.

Regarding `CC1=C(CC(=O)O)c2cc(F)ccc2/C1=C\c1ccc(S(C)(=O)=O)cc1`, the max response is -9.19%.

Consider `C[C@@H](O)[C@H](N)C(=O)O`, for which the max response was 1.86%.
